Assay results: PubChem BioAssay (NCI)
The panel holds about 83,000 compounds, 20% with a hit somewhere; the sample as a whole holds those more often.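 Cells were grown in 96-well plates and exposed to the test compound at a single concentration for 48 hours; results are reported as percent growth, with values below 10 considered active.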 Unmarked numbers belong to inactive results. Activity calls are given as the source filed them.

System: HL-60(TB) leukemia
Test: NCI-60 one-dose screen, 48 h (100 = growth as untreated, 0 = no growth, -100 = all killed)
Details: 10 µM unless noted

Row | Compound | growth
1 | NNC(=O)CCCCl | 102%
2 | CCN1CCN(CCOc2ccc(CNc3ccc4nc(CCC5CCCCC5)[nH]c4c3)cc2)CC1 | -12.7% (active)
3 | CC(C)[C@H](CN)NC[C@H](C)NS(=O)(=O)c1ccc(C(C)(C)C)cc1 | 95.4%
4 | C=C1C(=O)O[C@@H]2[C@H]3[C@H](COC(C)=O)[C@@H](OC(C)=O)C[C@H]3C(=C)[C@@H](O)C[C@@H]12 | 78.9%
5 | COc1ccc(C(=O)O)cc1.[Ag] | -46% (active)
6 | O=C(c1cccc(N2CCOCC2)n1)c1c[nH]c2ccccc12 | 98.9%
7 | Cc1cc(C)c2nc(C)c(C)[n+]([O-])c2c1 | 85.7%
8 | O=S(=O)(NCCNc1nccc(-c2c(-c3ccc(F)c(O)c3)nc3sccn23)n1)c1ccc(O)cc1 | 41.8%
9 | CCCCCCCCOC(=O)C(C)OC(=O)OCCOCCOC(=O)OC(C)C(=O)OCCCCCCCC (centres undefined) | 108%
10 | Cl.Fc1c[c-]c(-c2ccccn2)c(F)c1.[Pt].c1ccc(P(c2ccccc2)C([PH+](c2ccccc2)c2ccccc2)[PH+](c2ccccc2)c2ccccc2)cc1 | 8.71% (active)
11 | CC[C@H](Nc1ncnc2nc[nH]c12)c1nc2cccc(NCc3ccc(C(=O)NO)nc3)c2c(=O)n1-c1ccccc1 | 17.8%
12 | CC1CCC(C)N(C)C1 (centres undefined) | 96.2%
13 | CC(C)=CCC/C(C)=C/CC/C(C)=C/CC/C=C(\C)CC/C=C(\C)CCC(=O)Nc1ccn(C2OC(CO)C(O)C2(F)F)c(=O)n1 (centres undefined) | -21.3% (active)
14 | COc1ccc(-c2nc3sc(-c4ccccc4)c(-c4ccccc4)n3c2/C=C/c2ccc(F)cc2)cc1 | 105%
